Rows were chosen to be rich in hits. Some 2.3% of all compounds tested hit in one or more screens of this group.
ABHD5-PLIN5 inh = blocks binding of human ABHD5 to perilipin-5; Q00G26+Q8WTS1; Split G. princeps luciferase complementation, luminescence, 4 h; inhibition, % at 4 µM; 360,000 tested, 0.78% active; AID 602281;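 active means inhibition above the mean inhibition across every tested compound plus 3 SD, cut at about 22% in these data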
Exocytosis inh = lytic granule exocytosis inhibition; 360,000 tested, 0.66% active; inhibition, % at 10 µM; TALL-104 LAMP-1 surface exposure, flow cytometry; cells stimulated with thapsigargin and PMA;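 active means inhibition above about 55%, limit read from the data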
NTR1 ag = activates human neurotensin receptor 1 | P30989 | NTR1-U2OS beta-arrestin-GFP spot imaging, agonist mode | activation, % at 20 µM | 330,000 tested, 0.17% active | AID 493036;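 active means activation at or above 40% of the spot to cytoplasm intensity ratio, with at least 20 cells analyzed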
B2AR ag = human beta-2 adrenergic receptor agonism by FAP; response, % (test concentration not listed); AID 504454; Am2.2-beta2AR cells, FAP receptor internalization, flow cytometry; 340,000 tested, 0.43% active;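 active means response above a set limit, near 3 SD of response in nonfluorescent compounds, cut at about 42% in these data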
Target sequence (P07550 whole entry, looked up): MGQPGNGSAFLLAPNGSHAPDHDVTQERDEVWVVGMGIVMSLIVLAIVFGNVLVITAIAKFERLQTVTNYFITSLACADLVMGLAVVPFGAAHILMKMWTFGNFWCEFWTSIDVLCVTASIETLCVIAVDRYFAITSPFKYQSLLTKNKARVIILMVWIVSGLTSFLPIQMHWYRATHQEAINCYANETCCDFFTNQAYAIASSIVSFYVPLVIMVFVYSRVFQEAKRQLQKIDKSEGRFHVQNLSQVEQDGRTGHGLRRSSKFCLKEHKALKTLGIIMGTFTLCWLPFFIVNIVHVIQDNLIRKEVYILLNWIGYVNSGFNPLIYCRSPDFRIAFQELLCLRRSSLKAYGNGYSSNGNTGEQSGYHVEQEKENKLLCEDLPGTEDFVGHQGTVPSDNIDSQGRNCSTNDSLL
HTR2A ag = mouse HTR2A agonism via beta-arrestin recruitment; 360,000 tested, 0.66% active; activation, % at 7.6 µM; P35363; CHO-K1 mHTR2A beta-arrestin complementation, luminescence; percent of 30 µM serotonin response; AID 624169;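 active means activation above a run cutoff, the mean activation of all tested compounds plus 3 SD, cut at about 14% in these data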
A number is an active result; . = inactive; / = not tested or not shown; ! = repeats disagree.

SMILES | ABHD5-PLIN5 inh | Exocytosis inh | NTR1 ag | B2AR ag | HTR2A ag
COc1ccc(C(=O)NN(C)c2nc(-c3ccccc3)nnc2C(F)(F)F)cc1 | . | . | . | 49 | .
Cc1cccc(/C=C/c2onc(C)c2S(=O)(=O)N2CCC(C(=O)N3CCC(C)CC3)CC2)c1 | . | . | . | . | .
COc1ccc(NC(=O)CS(=O)c2cccc(C(F)(F)F)c2)cc1 (stereo not drawn) | . | . | . | . | .
O=C(CN1CCN(Cc2ccccc2)CC1)Nc1cccc(Cl)c1Cl | . | . | / | / | .
O=C(/C=C/c1ccco1)NCC1(c2ccccc2)CCCC1 | . | . | . | . | .
O=C(COC(=O)C1CCCC1)Nc1ncc(Cl)cc1Cl | . | . | . | . | .
Cc1ccc2nc(N(CCCN(C)C)C(=O)c3ccc4c(c3)CCCC4)sc2c1 | 22 | . | . | . | .
CSCC[C@H](NC(=O)N1CCn2c1nc1ccccc12)C(=O)NCC1CCCO1 (stereo partly drawn) | . | . | . | . | .
Cc1ccc(-c2noc(COc3ccccc3C)n2)cc1 | . | . | . | . | .
COc1ccccc1NC(=O)c1c(N=Cc2cccc([N+](=O)[O-])c2)cnn1C | . | 62 | . | . | .
CCCCc1nc(N2CCOCC2)c(C#N)c2c1COC(C)(C)C2 | . | . | . | . | .
COc1ccc(CC(=O)Nc2cccc(-c3nnc(-c4ccccc4)o3)c2)cc1OC | . | 69 | / | . | .
O=C(CSc1nc2ccccc2c(=O)n1-c1ccc(F)cc1F)NC1CC1 | . | . | / | / | .
CC(=O)Nc1cccc(N/C=C(\C=O)c2nc3ccccc3o2)c1 | . | 56 | . | . | .
CCCCN(Cc1ccco1)S(=O)(=O)c1csc(C(N)=O)c1 | . | . | . | . | .
CCc1cccc2c1NC(=O)C21N2CCCC2C(C(=O)c2ccc3ccccc3c2)C12C(=O)Nc1ccccc12 (stereo not drawn) | . | . | . | . | .
CCn1c(SCC(=O)NCc2ccccc2)nnc1C(CO)NC(=O)c1ccccc1 (stereo not drawn) | . | . | . | . | .
CCCC(=O)N1CCN(c2ccc(NC(=O)c3cc4ccccc4o3)cc2Cl)CC1 | . | . | 45 | . | .
CCOc1ccc(C(=O)/C=C/c2cn(CN3CCN(C)CC3)c3ccccc23)cc1 | . | . | 49 | . | .
O=S(=O)(c1ccc(N=C2NN=C(c3cc(F)ccc3F)CS2)cc1)N1CCOCC1 | . | . | . | . | .
COc1ccc(Cn2c(C)nc3c(c2=O)c2nc4ccccc4nc2n3Cc2ccco2)cc1 | 33 | . | / | . | .
COc1ccc(C(=O)C(CCCCC(CN(C)C)C(=O)c2ccc(OC)cc2)CN(C)C)cc1 (stereo not drawn) | . | . | . | . | .
COc1ccc(CCC(C)N(C)Cc2ccccc2)cc1 (stereo not drawn) | . | . | . | . | .
CCOC(=O)c1sc2nc(-c3ccco3)c3c(c2c1N)CC(C)(C)OC3 | 30 | . | . | . | .
COc1ccc(S(=O)(=O)c2c(N)n(Cc3ccco3)c3nc4ccccc4nc23)cc1 | 24 | . | . | . | .
SMILES | ABHD5-PLIN5 inh | Exocytosis inh | NTR1 ag | B2AR ag | HTR2A ag
CCOC(=O)C1(CCOc2ccccc2)CCN(Cc2ccc(NC(C)=O)cc2)CC1 | . | . | . | . | .
CCOC(=O)c1sc2ncn(/N=C/c3ccc(O)c(OC)c3)c(=O)c2c1C | . | 105 | . | . | .
O=C(CN1CCC(C(=O)c2ccc3c(c2)OCCO3)CC1)NCc1ccc(F)cc1 | . | . | . | . | .
Cc1nc(N2N=C(c3ccc(Cl)cc3)CC2c2ccco2)sc1C(=O)N(C)C (stereo not drawn) | 22 | . | . | . | .
Cc1cccc(C(=O)Nc2ccc(C(=O)/C=C/c3ccncc3)cc2)c1 | 91 | . | . | 60 | .
FC(F)(F)C1=Nc2cccc3cccc(c23)N1 | . | . | . | 82 | .
CC(=O)Nc1ccc(NC(=O)c2cc([N+](=O)[O-])cc([N+](=O)[O-])c2)cc1 | . | . | . | . | .
CCOc1ccc(-n2c(N)c(C(=O)NCc3ccco3)c3nc4ccccc4nc32)cc1 | 33 | . | . | . | .
CCN(CC)CCCNC(=S)N1CCN(c2nc(-c3ccc(F)cc3)cs2)CC1 | . | 69 | . | . | .
O=C1C=CC(c2c[nH]c3ccccc23)CC1 (stereo not drawn) | 23 | . | / | / | .
COC(=O)c1c(NC(=O)Cc2cccs2)sc2c1CCC(C)C2 (stereo not drawn) | . | . | . | . | .
COc1ccc(CN(C)C(=O)c2cccc(S(=O)(=O)NCc3ccccc3)c2)cc1F | . | . | / | / | .
COc1ccc2sc(N(CCCN(C)C)C(=O)c3ccc(S(=O)(=O)N4CCCc5ccccc54)cc3)nc2c1 | . | . | . | 53 | .
COCCNC(=O)C1(C)Cc2c(-c3ccc4c(c3)OCO4)ccnc2O1 (stereo not drawn) | . | . | / | / | .
O=C(c1cccs1)c1no[n+]([O-])c1C(=O)c1cccs1 | . | 82 | . | . | .
COc1cc2c(cc1OC)C(c1ccc(-c3ccccc3Cl)o1)=NCC2 | . | . | 58 | . | .
CC(C)(C)C(=O)Nc1cc2c3c(c1)CCN3C(=O)CC2 | . | . | . | . | .
CCOc1cc(S(=O)(=O)n2ccnc2)ccc1Cl | . | . | . | . | .
C#CCOC(=O)C[N+](C)(C)CC#Cc1ccccc1 | . | . | . | . | .
COc1ccc(CN2C(=O)[C@@H]3Cc4c([nH]c5ccccc45)C(C)(C)N3C2=O)cc1 | . | . | . | . | .
COc1ccccc1C(=O)NCCC(=O)NCC(C)(C)N1CCOCC1 | . | . | . | . | 17
Cc1cccc(N2CCN(C(=O)Cn3sc4nc(C)cc(C)c4c3=O)CC2C)c1 (stereo not drawn) | 82 | . | . | . | .
C#CCOCCOCCOCCNc1nc(N2CCN(C(=O)CCCCCCCCCCNC(=O)[C@H](CO)n3cc(CCCSC)nn3)CC2)nc(N2CCN(C(=O)CCCCCCCCCCNC(=O)[C@H](CCCN=C(N)N)n3cc(C[C@@H](C)CC)nn3)CC2)n1 | 70 | . | . | 89 | .
CCN(CC)c1ccc(/C=C2\SC(=O)N(C(C)C)C2=O)o1 | 86 | . | . | . | .
O=C(Nc1ccc(S(=O)(=O)Nc2cnc3ccccc3n2)cc1)c1ccccc1Br | . | . | . | . | .
SMILES | ABHD5-PLIN5 inh | Exocytosis inh | NTR1 ag | B2AR ag | HTR2A ag
CCC(=O)N1Cc2cc(C(=O)N(C)C)nc(-c3cccc(-c4cncnc4)c3)c2[C@@H]1CCO | . | . | / | / | .
CS(=O)(=O)c1sc2nc(-c3cccs3)cc(-c3ccccc3)c2c1N | . | . | . | 43 | .
O=C1N/C(=C\c2ccc(O)cc2)C(=O)c2ccccc21 | 34 | . | . | . | .
O=C1CN(C(=O)COC(=O)/C=C/c2ccc(S(=O)(=O)N3CCOCC3)cc2)c2ccccc2N1 | . | . | . | . | .
C=Cc1c(C)c2cc3[nH]c(cc4nc(cc5nc(cc1[nH]2)C(C)=C5CCC(=O)O)C(CCC(=O)O)=C4C)c(C)c3C=C | . | . | . | 45! | .
CCN(CC)CCOCCOC(=O)C(CC)(CC)c1ccccc1 | 23 | . | . | . | .
Cc1ccc(NC(=O)CSc2nc3ccc(Nc4nc(N5CCOCC5)nc(N5CCOCC5)n4)cc3s2)cc1 | . | . | . | . | .
CCC[C@@H]1C[C@@H](C(=O)NC(C(C)Cl)[C@H]2O[C@H](SC)[C@H](O)[C@@H](O)[C@H]2O)N(C)C1 (stereo partly drawn) | . | . | . | . | 40
Cn1nc(C(=O)Nc2nc3ccccc3[nH]2)c2ccccc2c1=O | . | . | . | 56 | .
O=C(NCc1cccnc1)c1ccc(-c2ccc(Cl)cc2)o1 | . | . | . | . | .
